A short description of assay [1]: Quantitative High-Throughput drug screen in 47 multiple myeloma cell lines against the NCATS MIPE library collection: Karpas620_DSMZ cell viability assay (AID 1918959). Note: nearly all actives have a fitted effect of over 30% in size. An outline of the steps: (§1)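 Inhibition of cell viability is measured here. Each line was plated at 500 cells per well, treated with MIPE 4.0 drugs, kept 48 hours at 37C, then assayed for ATP content by CellTiter-Glo luminescence.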

The nature of assay [2]: Quantitative High-Throughput drug screen in 47 multiple myeloma cell lines against the NCATS MIPE library collection: KMM1_JCRB cell viability assay (AID 1918960). Note: nearly all actives have a fitted effect of over 30% in size. The method in brief:
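Myeloma cells at 500 per well in 1536-well format treated with MIPE 4.0 library by pin transfer for 48 h at 37C, 5% CO2. Viability from ATP luminescence (CellTiter-Glo), normalized to DMSO (100%) and media-only (0%) wells.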

Assay [3] in a line: Quantitative High-Throughput drug screen in 47 multiple myeloma cell lines against the NCATS MIPE library collection: KHM11_PLB cell viability assay (AID 1918962). Note: nearly all actives have a fitted effect of over 35% in size. An outline of the steps: as §1
Assay [4] in a line: Quantitative High-Throughput drug screen in 47 multiple myeloma cell lines against the NCATS MIPE library collection: JIM3_ECACC cell viability assay (AID 1918963; note: nearly all actives have a fitted effect of over 35% in size). An outline of the steps: as §1
Assay [5] in a line: Quantitative High-Throughput drug screen in 47 multiple myeloma cell lines against the NCATS MIPE library collection: INA6_PLB cell viability assay (AID 1918965; note: nearly all actives have a fitted effect of over 55% in size). An outline of the steps:
(§2)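 qHTS of the MIPE 4.0 collection: 500 myeloma cells/well, 48 h drug exposure at 37C in 5% CO2, then CellTiter-Glo for 5 min at room temperature before luminescence reading.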

Assay [6] can be described thus: Quantitative High-Throughput drug screen in 47 multiple myeloma cell lines against the NCATS MIPE library collection: H1112_PLB cell viability assay (AID 1918967; note: nearly all actives have a fitted effect of over 30% in size). The method in brief:
(§3)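 Steps: seed 500 cells per well; pin-transfer MIPE 4.0 library; incubate 48 h at 37C, 5% CO2, humidified; add CellTiter-Glo, 5 min room temperature; read luminescence.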

A short description of assay [7]: Quantitative High-Throughput drug screen in 47 multiple myeloma cell lines against the NCATS MIPE library collection: KMS27_JCRB cell viability assay (AID 1918970). Note: nearly all actives have a fitted effect of over 30% in size. An outline of the steps:
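Myeloma cells (500 per well) were exposed to MIPE 4.0 compounds for 48 h at 37 °C, 5% CO2; viability was read as ATP luminescence with CellTiter-Glo, normalized to DMSO-only (100%) and media-only (0%) wells.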

The nature of assay [8]: Quantitative High-Throughput drug screen in 47 multiple myeloma cell lines against the NCATS MIPE library collection: KMS12BM_JCRB cell viability assay (AID 1918971). Note: nearly all actives have a fitted effect of over 35% in size. An outline of the steps: (§4)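 Viability readout: CellTiter-Glo luminescence following 5 min room-temperature incubation with reagent. Prior exposure: 48 h, 37C, humidified 5% CO2, 500 cells per well.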
A short description of assay [9]: Quantitative High-Throughput drug screen in 47 multiple myeloma cell lines against the NCATS MIPE library collection: KMS12PE_JCRB cell viability assay (AID 1918972). Note: nearly all actives have a fitted effect of over 30% in size. An outline of the steps: as §2
Assay [10] in a line: Quantitative High-Throughput drug screen in 47 multiple myeloma cell lines against the NCATS MIPE library collection: JIM1_ECACC cell viability assay (AID 1918964). The method in brief:
as §3

Assay [11] can be described thus: Quantitative High-Throughput drug screen in 47 multiple myeloma cell lines against the NCATS MIPE library collection: Karpas25_ECACC cell viability assay (AID 1918968; note: nearly all actives have a fitted effect of over 35% in size). The method in brief: as §3
Assay [12] is described as follows: Quantitative High-Throughput drug screen in 47 multiple myeloma cell lines against the NCATS MIPE library collection: KMS26_JCRB cell viability assay (AID 1918975). Note: nearly all actives have a fitted effect of over 45% in size. The method in brief: as §4
Assay [13] can be described thus: Quantitative High-Throughput drug screen in 47 multiple myeloma cell lines against the NCATS MIPE library collection: ARD_JJKsccE7 cell viability assay (AID 1918929). The method in brief: as §3
Assay [14] in a line: Quantitative High-Throughput drug screen in 47 multiple myeloma cell lines against the NCATS MIPE library collection: KMS20_JCRB cell viability assay (AID 1918973). Note: nearly all actives have a fitted effect of over 45% in size. The method in brief:
as §3

The nature of assay [15]: Quantitative High-Throughput drug screen in 47 multiple myeloma cell lines against the NCATS MIPE library collection: MMM1_PLB cell viability assay (AID 1918976). Note: nearly all actives have a fitted effect of over 35% in size. The method in brief: (§5)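 Viability after 48 h drug exposure was measured as ATP-dependent luminescence. Cells, 500 per well, sat at 37 °C under 5% CO2; DMSO wells set 100%, media-only wells 0%.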
Assay [16] is described as follows: Quantitative High-Throughput drug screen in 47 multiple myeloma cell lines against the NCATS MIPE library collection: MOLP8_DSMZ cell viability assay (AID 1918977). Note: nearly all actives have a fitted effect of over 45% in size. The method in brief: as §5
A short description of assay [17]: Quantitative High-Throughput drug screen in 47 multiple myeloma cell lines against the NCATS MIPE library collection: NCIH929_DSMZ cell viability assay (AID 1918978). Note: nearly all actives have a fitted effect of over 35% in size. The method in brief: as §5
The nature of assay [18]: Quantitative High-Throughput drug screen in 47 multiple myeloma cell lines against the NCATS MIPE library collection: JJN3_DSMZ cell viability assay (AID 1918966; note: nearly all actives have a fitted effect of over 50% in size). The method in brief:
as §3

The nature of assay [19]: Quantitative High-Throughput drug screen in 47 multiple myeloma cell lines against the NCATS MIPE library collection: KMS21BM_JCRB cell viability assay (AID 1918974). To be noted: ATP luminescence, 48 h; viability: at 45.8 µM (top of the series) unless noted. The method in brief:
as §3

Assay [20] can be described thus: Quantitative High-Throughput drug screen in 47 multiple myeloma cell lines against the NCATS MIPE library collection: Karpas417_ECACC cell viability assay (AID 1918961). To be noted: Karpas417 myeloma viability, CellTiter-Glo ATP luminescence, 48 h; viability (% of DMSO): at 45.8 µM (top of the series). The method in brief:
as §2
(ATP-based viability assays read luminescence as a measure of living cells.)

Results filed as inconclusive are left out. Active and inactive are the calls of the source. Calls come from the whole dose curve; as a rule, active = well fitted curve in the direction sought with a large enough effect; inconclusive = small, poorly fitted or top-dose-only effect, or another doubt; inactive = no such curve, though single readings can be large; an effect the other way counts as inactive or inconclusive.
Potency is the fitted concentration of half-maximal effect.

`CN1[C@@H]2CCC[C@@H]1CC(NC(=O)c1nn(C)c3ccccc13)C2` (stereo not given in full): the Potency entry in assay [1], in [2], in assay [3], in assay [4], in assay [5] and in assay [6] was “inactive” each time. The Potency entry in [7], in assay [8] and in assay [9] was “inactive” each time.

`CC(=O)O[C@]1(C(C)=O)CC[C@@H]2[C@@H]3C[C@H](C)C4=CC(=O)CC[C@]4(C)[C@H]3CC[C@@]21C`: the Potency result in assay [1], in assay [3], in [4], in [10], in [7] and in [9] was “inactive” in each case. Also, the Potency was 4.69 µM (active) in [2]; 18.7 µM (active) in [5]; 18.7 µM (active) in [11]; 16.6 µM (active) in [8]; 23.5 µM (active) in assay [12].

Consider `CC[C@@]1(O)C[C@H](O[C@H]2C[C@H](N(C)C)[C@H](O[C@H]3C[C@H](O)[C@H](O[C@H]4CCC(=O)[C@H](C)O4)[C@H](C)O3)[C@H](C)O2)c2c(cc3c(c2O)C(=O)c2c(O)cccc2C3=O)[C@@H]1C(=O)OC`, for which the Potency in [13] was 5.26 µM (active); in assay [2], 5.9 µM (active); in [3], 0.132 µM (active); in [4], 0.332 µM (active); in assay [5] it was 0.0662 µM (active); in assay [6] it was 0.833 µM (active). For the same compound, the Potency in assay [8] was 0.148 µM (active); in [14], 0.0743 µM (active); in assay [12], 0.743 µM (active); in [15], 0.296 µM (active); in [16], 0.296 µM (active); in assay [17] it was 0.264 µM (active). Further, the Potency result in assay [7] was “inactive”.

On to `CC1(C)CCC[C@@]2(C)[C@@H]1CC[C@@]1(C)OC(=O)C[C@H]21`, for which the Potency result in [1], in [2], in assay [3], in assay [10], in assay [5] and in assay [18] was “inactive” throughout. For the same compound, the Potency entry in assay [6], in assay [19] and in assay [17] was “inactive” in each case. Besides, in [9], the Potency was 14.8 µM (active).

As to `COCCOC(=O)C1=C(C)NC2=C(C(=O)CC(c3ccccc3OC)C2)C1c1cccc(O)c1` (stereo not given), the Potency is 1.66 µM (active) in assay [13]; 11.8 µM (active) in assay [3]; 20.9 µM (active) in assay [4]; 9.35 µM (active) in assay [10]; 1.66 µM (active) in assay [5]; 13.2 µM (active) in [11]. The Potency is 10.5 µM (active) in [8], 4.18 µM (active) in assay [14] and 8.33 µM (active) in assay [12].

For the compound `O=C1NC(=O)C(=Cc2ccc(-c3ccc(F)cc3)o2)S1`, the Potency entry in assay [1], in assay [3], in assay [5], in [7] and in [16] was “inactive” throughout. For the same compound, the Potency in assay [2] was 5.9 µM (active); in assay [20], 1.66 µM (active); in assay [9], 4.18 µM (active); in assay [19], 2.09 µM (active); in assay [15], 11.8 µM (active).

For the compound `O=C1c2c(O)cc(O)cc2O[C@H](c2cc(O)c(O)c(O)c2)[C@H]1O`, the Potency entry in [13], in [2], in [3], in assay [6], in assay [7] and in assay [9] was “inactive” each time. In [17], the Potency entry is “inactive”. In addition, the Potency in assay [10] was 5.9 µM (active); in [18] it was 16.6 µM (active); in [12] it was 20.9 µM (active); in assay [15] it was 10.5 µM (active); in assay [16], 18.7 µM (active).

Take `NC(CO)(CO)CCc1ccc(Sc2cccc(OCc3ccccc3)c2)cc1Cl`: the Potency in assay [1] was 16.6 µM (active); in assay [2], 18.7 µM (active); in assay [3] it was 7.43 µM (active); in [4], 13.2 µM (active); in [10] it was 16.6 µM (active); in [5] it was 9.35 µM (active). For the same compound, the Potency in assay [6] is 16.6 µM (active); in [11], 7.43 µM (active); in assay [7], 11.8 µM (active); in assay [9] it was 9.35 µM (active); in [19], 13.2 µM (active); in assay [12] it was 18.7 µM (active). Also, in [15], the Potency is 23.5 µM (active).

Take `O=C(O)CCC1CCC(c2cc(F)ccc2F)(S(=O)(=O)c2ccc(Cl)cc2)CC1` (stereo not given): the Potency in assay [13] is 14.8 µM (active); in assay [2] it was 16.6 µM (active); in [5], 3.32 µM (active); in assay [6], 9.35 µM (active); in [11] it was 8.33 µM (active); in assay [7], 2.64 µM (active). Moreover, the Potency was 13.2 µM (active) in assay [9], 5.26 µM (active) in assay [14] and 8.33 µM (active) in assay [17]. Further, the Potency result in assay [4], in assay [18] and in assay [12] was “inactive” each time.

Regarding `O=c1cc(CN2CCOCC2)occ1OCCCCCSc1ccnc2cc(C(F)(F)F)ccc12`, the Potency is 20.9 µM (active) in [13]; 13.2 µM (active) in assay [2]; 4.69 µM (active) in [4]; 18.7 µM (active) in assay [10]; 7.43 µM (active) in [5]; 7.43 µM (active) in assay [18]. In addition, the Potency in [6] is 0.833 µM (active); in assay [7], 20.9 µM (active); in assay [9], 16.6 µM (active); in assay [12] it was 16.6 µM (active); in assay [17], 3.72 µM (active).

As for `COc1cc(N2CCC(N3CCN(C)CC3)CC2)ccc1Nc1ncnc(Nc2ccccc2S(=O)(=O)C(C)C)n1`, the Potency result in assay [13], in [10], in assay [9] and in assay [19] was “inactive” each time. Besides, the Potency in assay [4] was 5.26 µM (active); in [5], 14.8 µM (active); in assay [8], 23.5 µM (active).

On to `COc1ccc(-c2cc(=O)c3c(O)cc(O)cc3o2)cc1O`, for which the Potency in assay [13] was 6.62 µM (active); in [2] it was 7.43 µM (active); in assay [3], 10.5 µM (active); in assay [4] it was 7.43 µM (active); in assay [10], 9.35 µM (active); in [5], 8.33 µM (active). Further, the Potency was 5.9 µM (active) in assay [9]; 4.18 µM (active) in [14]; 5.9 µM (active) in assay [12]; 0.935 µM (active) in assay [15]; 2.64 µM (active) in assay [17].

As to `Clc1ccc(-c2nc3sccn3c2C=NOCc2ccc(Cl)c(Cl)c2)cc1`, the Potency entry in assay [1], in assay [2], in assay [20], in assay [3], in assay [5] and in assay [18] was “inactive” each time. The Potency entry in [6], in assay [9], in assay [12], in [16] and in assay [17] was “inactive” each time. In addition, in assay [15], the Potency is 0.372 µM (active).

For the origin of these results see PubChem BioAssay (NCATS).
